Inconclusive results are not listed. Calls of active or inactive are those of the source. Calls follow the shape of the dose curve; as a rule, active = well fitted curve in the direction sought with a large enough effect; inconclusive = small, poorly fitted or top-dose-only effect, or another doubt; inactive = no such curve, though single readings can be large; an effect the other way counts as inactive or inconclusive.
Legend:
HEK293 = experiment: Cytotoxic Profiling of Annotated Libraries Using Quantitative High-Throughput Screening (AID 1296008); conditions: Five cell lines viability, CellTiter-Glo ATP luminescence, 48-72 h; max response: active compounds read low; also: nearly all actives have a fitted effect of over 60% in size; also: potency is read from the fitted curve at half-maximal effect; as to max response: % is scaled to controls: 0 for no effect and ±100 for the full control effect
Method in brief: (§1)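 Cytotoxicity was measured as CellTiter-Glo ATP luminescence, read after 10 min at room temperature. Compound treatment of the cells lasted 48 or 72 hr at 37 degrees Celsius in a qHTS format.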

HaCat [1] = experiment: as above; conditions: Five cell lines viability, CellTiter-Glo ATP luminescence, 48-72 h; max response: active compounds read low
Method in brief: as §1

CAOV3 = experiment: Primary qHTS to identify gynecologic anti-cancer compounds using libraries of approved drugs and bioactive compounds (AID 1345084); conditions: Gynecologic cancer cell panel viability, ATPlite luminescence, 48 h; series mostly up to 57.5 µM; also: nearly all actives have a fitted effect of over 55% in size; also: potency is read from the fitted curve at half-maximal effect; as to activity change, negative = cytotoxicity: % is scaled to controls: 0 for no effect and ±100 for the full control effect
Method in brief: (§2)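 Measured: luminescence after ATPlite addition (15 min, RT). Exposure: 48 h, 37 C, 5% CO2.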

Hek293T = experiment: as above; conditions: Gynecologic cancer cell panel viability, ATPlite luminescence, 48 h, control line for the selectivity index; series mostly up to 57.5 µM
Method in brief: as §2

JEG-3 = experiment: as above; conditions: Gynecologic cancer cell panel viability, ATPlite luminescence, 48 h; series mostly up to 57.5 µM
Method in brief: as §2

OV90 = experiment: as above; conditions: Gynecologic cancer cell panel viability, ATPlite luminescence, 48 h; series mostly up to 57.5 µM
Method in brief: as §2

C33A = experiment: as above; conditions: Gynecologic cancer cell panel viability, ATPlite luminescence, 48 h; series mostly up to 57.5 µM
Method in brief: as §2

CASKI = experiment: as above; conditions: Gynecologic cancer cell panel viability, ATPlite luminescence, 48 h; series mostly up to 57.5 µM
Method in brief: as §2

Es-2 = experiment: as above; conditions: Gynecologic cancer cell panel viability, ATPlite luminescence, 48 h; series mostly up to 57.5 µM
Method in brief: as §2

SKOV3 = experiment: as above; conditions: Gynecologic cancer cell panel viability, ATPlite luminescence, 48 h; series mostly up to 57.5 µM
Method in brief: as §2

NIH3T3 = experiment: Cytotoxic Profiling of Annotated Libraries Using Quantitative High-Throughput Screening (AID 1296008); conditions: Five cell lines viability, CellTiter-Glo ATP luminescence, 48-72 h; max response: active compounds read low; also: nearly all actives have a fitted effect of over 60% in size; also: potency is read from the fitted curve at half-maximal effect; as to max response: % is scaled to controls: 0 for no effect and ±100 for the full control effect
Method in brief: as §1

HeLa = experiment: Primary qHTS to identify gynecologic anti-cancer compounds using libraries of approved drugs and bioactive compounds (AID 1345084); conditions: Gynecologic cancer cell panel viability, ATPlite luminescence, 48 h; series mostly up to 57.5 µM; also: nearly all actives have a fitted effect of over 55% in size; also: potency is read from the fitted curve at half-maximal effect; as to activity change, negative = cytotoxicity: % is scaled to controls: 0 for no effect and ±100 for the full control effect
Method in brief: as §2

PA-1 = experiment: as above; conditions: Gynecologic cancer cell panel viability, ATPlite luminescence, 48 h; series mostly up to 57.5 µM
Method in brief: as §2

HACAT [2] = experiment: qHTS assay to identify novel small-molecules to repurpose for Merkel cell carcinoma treatment (AID 1296009); conditions: MCC and control cell lines, CellTiter-Glo viability, 72 h; at 44.8 µM (top of the series) unless noted; also: nearly all actives have a fitted effect of over 60% in size
Method in brief: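 After compound transfer in DMSO, plates were kept 72 hr at 37 degree celsius. Luminescent ATP signal from CellTiter-Glo served as viability measure, normalized against DMSO and no-cell controls.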

CN(C)CC1CCn2c(c(C3=C(c4cn(C)c5ccccc45)C(=O)NC3=O)c3ccccc32)C1 (centres undefined)
active: Potency (HEK293) 8.2 µM | Potency (HaCat [1]) 20.6 µM | Potency (CAOV3) 22.4 µM | Potency (OV90) 12.6 µM
inactive: Potency (Hek293T) | Potency (JEG-3)

CC(C)C[C@H](C(=O)O)c1cc(-c2ccc(C(F)(F)F)cc2)cc(-c2ccc(C(F)(F)F)cc2)c1
active: Potency (HEK293) 10.3 µM
inactive: max response (HaCat [1]) 1.64% | Potency (C33A) | Potency (CASKI) | Potency (Es-2) | Potency (JEG-3) | Potency (SKOV3)

COc1ccc(Oc2c(Cl)cnn(-c3cc(C)cc(C)c3)c2=O)cc1
active: Potency (HEK293) 8.2 µM | Potency (NIH3T3) 25.9 µM | Potency (CAOV3) 28.2 µM
inactive: Potency (Es-2) | Potency (HeLa) | Potency (Hek293T)

Cc1ccc(O)cc1Nc1ccnc(Nc2cccc(C(N)=O)c2)n1
active: Potency (HEK293) 14.6 µM | Potency (NIH3T3) 2.31 µM
inactive: Potency (C33A) | Potency (CAOV3) | Potency (JEG-3)

Cn1cc(-c2cnn3c(N)c(Br)c([C@@H]4CCCNC4)nc23)cn1
active: Potency (HEK293) 1.16 µM | Potency (NIH3T3) 2.06 µM
inactive: Potency (C33A) | Potency (CAOV3) | Potency (CASKI) | Potency (OV90)

N#CSc1cc(SC#N)c(N)nc1N
active: Potency (HEK293) 3.1 µM
inactive: max response (HaCat [1]) -25% | activity change, negative = cytotoxicity (CAOV3) -3.29% [at 11.6 µM] | activity change, negative = cytotoxicity (CASKI) 10.8% [at 11.6 µM] | activity change, negative = cytotoxicity (HeLa) -2.58% [at 11.6 µM] | activity change, negative = cytotoxicity (JEG-3) 10.3% [at 11.6 µM] | activity change, negative = cytotoxicity (OV90) 2.64% [at 11.6 µM] | activity change, negative = cytotoxicity (SKOV3) -0.394% [at 11.6 µM]

CN(c1ccc(NC(=O)Nc2ccccc2)cc1)S(=O)(=O)c1cnn(-c2ccc(F)cc2)c1
inactive: max response (HaCat [1]) -33.8% | Potency (C33A) | Potency (CAOV3) | Potency (CASKI) | Potency (Es-2) | Potency (JEG-3) | Potency (OV90) | Potency (PA-1)
active: Potency (HEK293) 16.4 µM

Cc1ccc(C)c(-c2cc(C(F)(F)F)nn2-c2ccc(S(N)(=O)=O)cc2)c1
inactive: max response (HaCat [1]) 3.66% | Potency (CASKI)
active: Potency (HEK293) 5.17 µM | Potency (HeLa) 31.6 µM

COc1ccc2nc(-c3cc(OC)c(OC)c(OC)c3)cc(C(=O)NCC(=O)Nc3ccc(C(C)=O)cc3)c2c1
active: Potency (HEK293) 7.31 µM
inactive: max response (HaCat [1]) -18% | Potency (C33A) | Potency (CAOV3) | Potency (CASKI) | Potency (Es-2) | Potency (HeLa) | Potency (Hek293T) | Potency (OV90)

c1ccc(-c2cnn3cc(-c4ccc(OCCN5CCOCC5)cc4)cnc23)cc1
active: Potency (HEK293) 2.31 µM | Potency (SKOV3) 15.8 µM
inactive: outcome (HaCat [1]) | outcome (HACAT [2]) | Potency (CASKI) | Potency (HeLa) | Potency (JEG-3)

O=C(CN1C2=NCCN2c2ccccc21)c1ccc(-c2ccccc2)cc1
active: Potency (HEK293) 18.4 µM | Potency (HaCat [1]) 16.4 µM
inactive: Potency (C33A) | Potency (Es-2) | Potency (HeLa) | Potency (Hek293T) | Potency (JEG-3) | Potency (PA-1)

Cn1cc(-c2cnn3c(N)c(Br)c(C4CCCNC4)nc23)cn1 (centres undefined)
active: Potency (HEK293) 1.03 µM | Potency (NIH3T3) 6.51 µM | Potency (PA-1) 14.1 µM
inactive: Potency (CAOV3) | Potency (CASKI) | Potency (JEG-3) | Potency (OV90)

CCCC(CCC)C(=O)Nc1ccn([C@@H]2O[C@H](CO)[C@@H](O)C2(F)F)c(=O)n1
active: Potency (HEK293) 6.51 µM | Potency (NIH3T3) 4.11 µM
inactive: Potency (C33A) | Potency (HeLa) | Potency (Hek293T) | Potency (JEG-3)

C=C(NC(=O)C(=C)NC(=O)c1csc(C2=NC3c4csc(n4)C4NC(=O)c5csc(n5)C(C(C)(O)C(C)O)NC(=O)C5CSC(=N5)/C(=C/C)NC(=O)C(C(C)O)NC(=O)c5csc(n5)C3(CC2)NC(=O)C(C)NC(=O)C(=C)NC(=O)C(C)NC(=O)C(C(C)CC)NC2C=Cc3c(C(C)O)cc(nc3C2O)C(=O)OC4C)n1)C(N)=O (centres undefined)
inactive: Potency (HeLa) | Potency (OV90)
active: Potency (HEK293) 1.16 µM | Potency (NIH3T3) 4.61 µM | Potency (CAOV3) 25.1 µM | Potency (Hek293T) 17.8 µM | Potency (PA-1) 28.2 µM

Cc1sc2c(c1C)C(c1ccc(Cl)cc1)=N[C@@H](CC(=O)Nc1ccc(OCCOCCOCCOCCNc3cccc4c3C(=O)N(C3CCC(=O)NC3=O)C4=O)cc1)c1nnc(C)n1-2 (some centres undefined)
active: Potency (HEK293) 0.0447 µM | Potency (SKOV3) 2.82 µM
inactive: max response (NIH3T3) -54% | Potency (C33A) | Potency (Hek293T)

Oc1ccc(-c2cnc3ccc(NCc4ccco4)nn23)cc1
inactive: Potency (JEG-3) | Potency (OV90)
active: Potency (HEK293) 20.6 µM | Potency (HaCat [1]) 7.31 µM | Potency (PA-1) 28.2 µM | Potency (SKOV3) 14.1 µM

CC(C)(C)c1ccc(NC(=O)N2CCN(c3ncccc3Cl)CC2)cc1
inactive: max response (HaCat [1]) 4.52% | Potency (CASKI) | Potency (Es-2) | Potency (HeLa) | Potency (JEG-3)
active: Potency (HEK293) 11.6 µM | Potency (SKOV3) 22.4 µM

CC(=O)N1CCN(CCOc2ccc(C3CCN(C4=Nn5c(nnc5C(F)(F)F)CC4)CC3)cc2)CC1
inactive: max response (HaCat [1]) -1.46% | Potency (C33A) | Potency (CASKI) | Potency (Es-2) | Potency (JEG-3) | Potency (OV90)
active: Potency (HEK293) 9.2 µM

O=C(Nc1cccc([N+](=O)[O-])c1)c1cccc(S(=O)(=O)N2CCCCCC2)c1
active: Potency (HEK293) 6.51 µM
inactive: max response (HaCat [1]) -27.5% | Potency (CAOV3) | Potency (CASKI) | Potency (Es-2) | Potency (HeLa) | Potency (JEG-3) | Potency (PA-1)

COc1ccc(C#Cc2ccc(C(=O)N3CCC[C@@H](O)C3)c(F)c2)cc1
active: Potency (HEK293) 13 µM | Potency (Es-2) 12.6 µM | Potency (Hek293T) 14.1 µM | Potency (SKOV3) 8.91 µM
inactive: max response (HaCat [1]) -33.7% | Potency (JEG-3)
